Assay [1] is described as follows: ATG_CRE_CIS: Attagene CIS-FACTORIAL HepG2 Assay for human cAMP Responsive Element (CRE) binding protein 3 (AID 2282926). As to conditions: HepG2 CRE cis-reporter, Attagene multiplexed mRNA; actives raise or lower the signal. An outline of the steps: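 Assay format: transient reporter transfection of HepG2, 24 h treatment, total RNA isolation with DNase I step. Reporter abundance read by fluorescence after PCR and capillary separation; DMSO-normalised gain or loss fitting.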

The target in assay [2] is CCAAT/enhancer-binding protein beta (Homo sapiens) (UniProt P17676). The experiment in a line: ATG_C_EBP_CIS: Attagene CIS-FACTORIAL HepG2 Assay for human CCAAT/Enhancer Binding Protein (C/EBP) beta (AID 2282927). As to conditions: HepG2 Attagene cis-factorial transcription factor reporter; actives raise or lower the signal. Summed up:
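Following a 24 h incubation with test chemical, transfected HepG2 cells yielded RNA whose reporter transcripts were quantified by RT-PCR and fluorescent capillary electrophoresis, with DMSO serving as baseline for bidirectional fitting.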

Assay [3] can be described thus: ATG_CMV_CIS: Attagene CIS-FACTORIAL HepG2 Assay for human CMV (Internal Marker) (AID 2282928).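 Also: endpoint acts as a background internal control marker rather than a target.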 As to conditions: HepG2 CMV promoter reporter, transcription factor profiling; actives raise or lower the signal. Summed up: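 Fluorescence intensity of RT-PCR-derived reporter fragments, resolved by capillary electrophoresis, gives the signal. HepG2 liver cells bearing transfected cis-element reporters were treated 24 h; activity in either direction was fit relative to DMSO-treated controls.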

Assay [4] can be described thus: ATG_DR4_LXR_CIS: Attagene CIS-FACTORIAL HepG2 Assay for human Liver X Receptor (LXR), DR4 submotif (AID 2282929). As to conditions: HepG2 Attagene DR4 cis-reporter, mRNA transcription; actives raise or lower the signal. Summed up: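 Cells were transfected with multiple reporter transcription units, exposed to chemicals for 24 hours, then lysed for RNA. Reporter mRNA induction was measured by RT-PCR with capillary electrophoresis detection and fitted in both directions relative to DMSO.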

In assay [5] the target is Aryl hydrocarbon receptor (Homo sapiens) (UniProt P35869). The experiment in a line: ATG_Ahr_CIS: Attagene CIS-FACTORIAL HepG2 Assay for human Aryl Hydrocarbon Receptor (Ahr) (AID 2282930). As to conditions: HepG2 AhR cis-factorial reporter transcription; actives raise or lower the signal. Summed up: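 Values derive from bidirectional fitting against DMSO negative control. Underlying signal: cis-element reporter mRNA in transiently transfected HepG2, harvested 24 h post-dose and measured by RT-PCR plus capillary electrophoresis.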

Assay [6] can be described thus: ATG_AP_1_CIS: Attagene CIS-FACTORIAL HepG2 Assay for human Activator Protein 1 (AP-1) (AID 2282931). As to conditions: HepG2 Attagene cis-factorial AP-1 reporter mRNA; actives raise or lower the signal. An outline of the steps:
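Endogenous transcription-factor activity in human HepG2 liver cells is read through a cis-promoter reporter transcript, sampled 24 h after dosing. Detection uses RT-PCR with capillary electrophoresis; values come from bidirectional fitting relative to DMSO.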

Assay [7] in a line: ATG_AP_2_CIS: Attagene CIS-FACTORIAL HepG2 Assay for human Activator Protein 2 (AP-2) (AID 2282932). As to conditions: HepG2 AP-2 cis-reporter, Attagene transcription factor profiling; actives raise or lower the signal. An outline of the steps:
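Cells (HepG2) transfected with promoter-driven reporter constructs, treated 24 h. Total RNA reverse-transcribed, reporter cDNA PCR-amplified, FAM-labelled by primer extension, digested, resolved by capillary electrophoresis. Activity fitted both directions versus DMSO.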

Assay [8] is described as follows: ATG_BRE_CIS: Attagene CIS-FACTORIAL HepG2 Assay for human Bone Morphogenetic Protein (BMP) Response Element (BRE) (AID 2282933). As to conditions: HepG2 BMP response element reporter, Attagene transcription factor profiling; actives raise or lower the signal. Summed up:
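A HepG2 multiplex reporter system measured inducible reporter mRNA 24 h post-dosing. Detection: RT-PCR, 6-FAM primer extension, HpaI digestion, capillary electrophoresis. Activity fitted bidirectionally relative to DMSO.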

For assay [9], the target named is Retinoic acid receptor alpha (Homo sapiens) (UniProt P10276). The experiment in a line: ATG_DR5_RAR_CIS: Attagene CIS-FACTORIAL HepG2 Assay for human Retinoic Acid Receptor Alpha (RARE), DR5 submotif (AID 2282934). As to conditions: HepG2 Attagene cis-factorial RARE DR5 reporter, mRNA; actives raise or lower the signal. Summed up:
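Endpoint fitted in both directions relative to DMSO as negative control. It reflects DR5 cis-element reporter mRNA induction in transiently transfected HepG2 cells, measured 24 h after dosing through RT-PCR and fluorescent capillary electrophoresis.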

The target of assay [10] is Transcription factor E2F1 (Homo sapiens) (UniProt Q01094). In words: ATG_E2F_CIS: Attagene CIS-FACTORIAL HepG2 Assay for human E2F Transcription Factor 1 (AID 2282935). As to conditions: HepG2 Attagene cis-reporter, E2F reporter RNA transcripts; actives raise or lower the signal. An outline of the steps:
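First, HepG2 cells were transfected with reporter transcription units. Next, they were dosed for 24 h. Then RNA was isolated, converted to cDNA, PCR-amplified, FAM-labeled, HpaI-digested and analyzed by capillary electrophoresis.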

Assay [11] is described as follows: ATG_E_Box_CIS: Attagene CIS-FACTORIAL HepG2 Assay for human Enhancer Box (E-box) (AID 2282936). As to conditions: HepG2 E-box cis-reporter transcription, actives raise or lower the signal. Summed up:
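Endogenous transcription factor activity was sensed in human HepG2 liver cells through transfected cis-promoter reporter units. After 24 h of dosing, total RNA was reverse-transcribed and reporter cDNA resolved by capillary electrophoresis.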

The nature of assay [12]: ATG_M_61_CIS: Attagene CIS-FACTORIAL HepG2 Assay for M61 Transcription Factor (Internal Marker) (AID 2282937). As to conditions: HepG2 Attagene CIS-FACTORIAL M61 internal marker reporter; actives raise or lower the signal. Summed up:
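Cells were transfected with reporter units under cis-regulatory promoters, treated with chemicals for 24 h, then lysed for RNA. Reporter transcripts were quantified by RT-PCR and capillary electrophoresis, and activity was fitted bidirectionally against DMSO.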

Assay [13] is described as follows: ATG_EGR_CIS: Attagene CIS-FACTORIAL HepG2 Assay for human Early Growth Response 1 (EGR1) (AID 2282938). As to conditions: HepG2 Attagene CIS-FACTORIAL EGR reporter mRNA; actives raise or lower the signal. An outline of the steps: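 Endogenous TF activity in HepG2 liver cells was gauged through cis-promoter reporter constructs transiently transfected. After 24 h dosing, reporter mRNA was quantified by RT-PCR and capillary electrophoresis, and curves fitted in both directions versus DMSO.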

Assay [14] in a line: ATG_M_19_CIS: Attagene CIS-FACTORIAL HepG2 Assay for M19 Transcription Factor (Internal Marker) (AID 2282939). As to conditions: HepG2 Attagene CIS-FACTORIAL M19 internal marker reporter; actives raise or lower the signal. Summed up: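 Chemical-treated HepG2 (24 h) with MRTU constructs; reporter transcripts detected by fluorescent RT-PCR fragment analysis on capillary electrophoresis. Internal background marker, DMSO as baseline.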

Assay [15] in a line: ATG_Ets_CIS: Attagene CIS-FACTORIAL HepG2 Assay for human Erythroblast Transformation Specific (ETS) (AID 2282941). As to conditions: HepG2 ETS cis-reporter transcription, actives raise or lower the signal. An outline of the steps:
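Multiplexed reporter transcript profiling: HepG2, 24 h treatment, total RNA to cDNA, PCR, 6-FAM labelling, HpaI cut, capillary electrophoresis. Gain- or loss-of-signal fitted against DMSO.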

For assay [16], the target named is Hepatocyte nuclear factor 3-beta (Homo sapiens) (UniProt Q9Y261). In words: ATG_FoxA2_CIS: Attagene CIS-FACTORIAL HepG2 Assay for human Forkhead box A2 (FOXA2) (AID 2282942). As to conditions: HepG2 cis-reporter transcription factor activity, 24 h; actives raise or lower the signal. An outline of the steps:
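Endogenous transcription factor activity was read in HepG2 cells carrying transiently transfected cis-promoter reporter units. After 24 h dosing, reporter mRNA was quantified by RT-PCR and capillary electrophoresis, and values fitted bidirectionally versus DMSO.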

Assay [17] can be described thus: ATG_FoxO_CIS: Attagene CIS-FACTORIAL HepG2 Assay for human Forkhead box O (FoxO) (AID 2282943). As to conditions: HepG2 Attagene cis-reporter, FoxO element, mRNA; actives raise or lower the signal. Summed up: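 Values reflect reporter mRNA induction or loss in HepG2 cells 24 h post-dosing, fitted bidirectionally with DMSO as negative control and baseline. Detection used RT-PCR and fluorescence capillary electrophoresis.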

Assay [18] in a line: ATG_GATA_CIS: Attagene CIS-FACTORIAL HepG2 Assay for human GATA Binding Protein (AID 2282944). As to conditions: HepG2 GATA cis-element reporter, Attagene multiplex mRNA; actives raise or lower the signal. Summed up:
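Transfected cis-reporter HepG2 cells were treated with chemicals for 24 hours. Total RNA was then converted to cDNA, amplified with reporter-specific primers and analysed by fluorescent capillary electrophoresis, using DMSO-treated wells as baseline.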

Assay [19] is described as follows: ATG_GLI_CIS: Attagene CIS-FACTORIAL HepG2 Assay for human Zinc Finger Protein GLI1 (AID 2282945). As to conditions: HepG2, Attagene cis-factorial reporter mRNA, GLI element; actives raise or lower the signal. An outline of the steps:
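HepG2 cells transiently transfected with cis-promoter multiplexed reporter units report endogenous transcription factor activity. After 24 h chemical exposure, reporter mRNA was quantified by RT-PCR, 6-FAM labelling, HpaI digestion and capillary electrophoresis, with bidirectional fitting against DMSO.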

Calls of active or inactive are those of the source. The calls were made as follows: active = hit-call score of the fitted dose curve at least 0.9, where 1 is the maximum; inactive = score below 0.9.

Transcription factor E2F1 (Homo sapiens), sequence (Q01094 whole entry, looked up): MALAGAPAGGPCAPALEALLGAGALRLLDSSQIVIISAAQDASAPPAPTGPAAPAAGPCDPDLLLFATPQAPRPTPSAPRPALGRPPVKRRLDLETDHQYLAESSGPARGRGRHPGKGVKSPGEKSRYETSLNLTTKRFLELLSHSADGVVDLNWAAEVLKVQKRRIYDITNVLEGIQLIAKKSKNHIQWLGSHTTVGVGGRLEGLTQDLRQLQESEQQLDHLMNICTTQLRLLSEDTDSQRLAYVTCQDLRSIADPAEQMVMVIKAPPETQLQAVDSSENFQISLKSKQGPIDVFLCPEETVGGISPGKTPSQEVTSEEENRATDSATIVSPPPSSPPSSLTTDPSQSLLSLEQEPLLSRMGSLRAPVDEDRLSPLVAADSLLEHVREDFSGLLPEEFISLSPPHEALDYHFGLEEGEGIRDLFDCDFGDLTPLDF
CCAAT/enhancer-binding protein beta (Homo sapiens), sequence (P17676 whole entry, looked up): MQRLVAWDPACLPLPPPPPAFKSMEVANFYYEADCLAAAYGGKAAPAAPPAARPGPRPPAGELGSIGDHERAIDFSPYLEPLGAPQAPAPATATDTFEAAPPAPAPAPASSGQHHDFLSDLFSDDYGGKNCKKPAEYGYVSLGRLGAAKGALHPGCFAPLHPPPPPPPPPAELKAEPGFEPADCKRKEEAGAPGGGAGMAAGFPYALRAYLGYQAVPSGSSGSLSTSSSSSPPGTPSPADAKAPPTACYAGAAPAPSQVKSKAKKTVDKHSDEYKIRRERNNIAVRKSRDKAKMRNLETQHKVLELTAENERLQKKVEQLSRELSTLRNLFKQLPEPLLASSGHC
Hepatocyte nuclear factor 3-beta (Homo sapiens), sequence (Q9Y261 whole entry, looked up): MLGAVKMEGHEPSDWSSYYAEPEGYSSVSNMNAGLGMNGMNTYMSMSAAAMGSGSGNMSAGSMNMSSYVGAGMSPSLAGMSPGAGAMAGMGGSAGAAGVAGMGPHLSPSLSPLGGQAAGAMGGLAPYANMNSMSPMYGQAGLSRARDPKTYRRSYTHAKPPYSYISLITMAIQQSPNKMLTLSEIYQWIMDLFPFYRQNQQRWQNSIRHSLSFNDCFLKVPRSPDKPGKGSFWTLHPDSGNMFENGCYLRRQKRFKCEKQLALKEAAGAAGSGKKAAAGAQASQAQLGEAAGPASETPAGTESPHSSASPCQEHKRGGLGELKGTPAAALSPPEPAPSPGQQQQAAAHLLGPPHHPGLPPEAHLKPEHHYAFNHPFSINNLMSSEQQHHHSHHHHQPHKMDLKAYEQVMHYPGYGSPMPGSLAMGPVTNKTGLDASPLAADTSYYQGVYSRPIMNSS
Aryl hydrocarbon receptor (Homo sapiens), sequence (P35869 whole entry, looked up): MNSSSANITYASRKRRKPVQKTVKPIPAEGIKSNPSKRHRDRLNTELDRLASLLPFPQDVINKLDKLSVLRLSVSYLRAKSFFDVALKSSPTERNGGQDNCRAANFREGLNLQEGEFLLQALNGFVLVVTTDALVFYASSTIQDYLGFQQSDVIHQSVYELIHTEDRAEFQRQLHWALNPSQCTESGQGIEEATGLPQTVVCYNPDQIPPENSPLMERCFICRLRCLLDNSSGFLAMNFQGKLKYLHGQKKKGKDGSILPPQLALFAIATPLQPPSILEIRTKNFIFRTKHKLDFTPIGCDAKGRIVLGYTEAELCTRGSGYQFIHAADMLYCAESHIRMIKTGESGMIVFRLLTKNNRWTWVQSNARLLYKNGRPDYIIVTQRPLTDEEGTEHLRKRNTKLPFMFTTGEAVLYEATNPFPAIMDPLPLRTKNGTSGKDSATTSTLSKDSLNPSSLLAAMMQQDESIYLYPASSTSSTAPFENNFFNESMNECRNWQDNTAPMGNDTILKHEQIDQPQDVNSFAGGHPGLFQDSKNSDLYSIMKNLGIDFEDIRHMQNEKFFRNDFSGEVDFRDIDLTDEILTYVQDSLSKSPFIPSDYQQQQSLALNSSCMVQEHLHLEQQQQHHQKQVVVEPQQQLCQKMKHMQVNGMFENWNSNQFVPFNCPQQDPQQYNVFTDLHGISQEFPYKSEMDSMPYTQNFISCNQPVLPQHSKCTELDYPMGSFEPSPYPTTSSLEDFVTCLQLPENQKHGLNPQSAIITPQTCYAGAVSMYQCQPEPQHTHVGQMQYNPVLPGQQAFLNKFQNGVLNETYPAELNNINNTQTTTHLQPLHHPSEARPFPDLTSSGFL
Retinoic acid receptor alpha (Homo sapiens), sequence (P10276 whole entry, looked up): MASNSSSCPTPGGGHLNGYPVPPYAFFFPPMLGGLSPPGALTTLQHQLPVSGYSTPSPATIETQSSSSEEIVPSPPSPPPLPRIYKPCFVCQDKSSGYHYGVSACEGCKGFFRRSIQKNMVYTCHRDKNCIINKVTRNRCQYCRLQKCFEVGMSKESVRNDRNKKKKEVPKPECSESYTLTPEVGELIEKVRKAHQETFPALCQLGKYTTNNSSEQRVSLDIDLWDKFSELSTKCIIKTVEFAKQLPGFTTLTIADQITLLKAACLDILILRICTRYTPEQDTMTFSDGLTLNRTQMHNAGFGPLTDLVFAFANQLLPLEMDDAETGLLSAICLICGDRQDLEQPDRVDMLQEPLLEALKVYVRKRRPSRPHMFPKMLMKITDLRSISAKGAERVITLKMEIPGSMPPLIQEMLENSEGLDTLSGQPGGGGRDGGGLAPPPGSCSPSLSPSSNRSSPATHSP

Consider `CC(C)C(OC(=O)c1ccccc1)C(C)(C)COC(=O)c1ccccc1` (stereo not drawn), for which the call in [1], in [2], in assay [3], in assay [4], in assay [5] and in [6] was inactive. For the same compound, the compound was called inactive in assay [7], in assay [8], in assay [9], in assay [10], in assay [11] and in assay [12]. The result in [13], in assay [14], in assay [15], in assay [16], in [17] and in assay [18] was inactive. Moreover, the call in [19] was inactive.
For the compound `CCCCCCCCCCCCS(=O)(=O)Cl`, the call in assay [1], in assay [2], in assay [3], in assay [4], in [5] and in assay [6] was inactive. Besides, the outcome in assay [7], in assay [8], in assay [9], in assay [10], in assay [11] and in assay [12] was inactive. Besides, the call in assay [13], in assay [14], in [15], in assay [16], in [17] and in assay [18] was inactive. For the same compound, in assay [19], the call was inactive.
What is called AC50 is the midpoint of the concentration-response curve, whichever way the signal moves. Consider `CCCC(O)C(O)CO` (stereo not drawn), for which the call in [1], in [2], in assay [3], in [4], in assay [6] and in assay [7] was inactive. For the same compound, the outcome in assay [8], in assay [9], in assay [10], in assay [11], in assay [12] and in assay [13] was inactive. In addition, the outcome in assay [14], in assay [15], in [16], in assay [17], in assay [18] and in assay [19] was inactive. Besides, in assay [5], the AC50 is 0.16 µM (active).
For the compound `CCCCCCOCCOCCO`, the outcome in assay [1], in assay [2], in assay [3], in assay [4], in [5] and in assay [6] was inactive. For the same compound, the result in assay [7], in [8], in assay [9], in [10], in assay [11] and in [12] was inactive. Moreover, the call in assay [13], in assay [14], in assay [15], in assay [16], in assay [17] and in assay [18] was inactive. For the same compound, the result in [19] was inactive.
`CC=Cc1ccc(OCC)c(O)c1`: the outcome in [1], in [2], in assay [3], in [4], in [6] and in assay [7] was inactive. Also, the call in [8], in assay [9], in [10], in assay [11], in [12] and in assay [13] was inactive. In addition, the call in assay [14], in assay [15], in assay [16], in assay [17], in [18] and in assay [19] was inactive. Besides, the AC50 in [5] is 11.3 µM (active).
Consider `CCOc1ccc(NC(=O)CC(C)O)cc1` (stereo not drawn), for which the outcome in assay [1], in assay [2], in assay [3], in assay [4], in [5] and in [6] was inactive. In addition, the compound was called inactive in assay [7], in [8], in [9], in [10], in assay [11] and in assay [12]. For the same compound, the call in [13], in assay [14], in [15], in [16], in assay [17] and in assay [18] was inactive. For the same compound, in assay [19], the compound was classed as inactive.
As to `COc1ccccc1[N+](=O)[O-]`, the outcome in assay [1], in assay [2], in assay [3], in assay [4], in assay [5] and in [6] was inactive. Further, the outcome in assay [7], in assay [8], in [9], in assay [10], in assay [11] and in assay [12] was inactive. In addition, the outcome in assay [13], in assay [14], in assay [15], in assay [16], in [17] and in [18] was inactive. The outcome in [19] was inactive.
